From PubChem BioAssay (NCATS)
Records with an inconclusive call do not appear. Calls of active or inactive are those of the source. Calls come from the whole dose curve; as a rule, active = well fitted inhibition curve with a large enough effect; inconclusive = small, poorly fitted or top-dose-only effect; inactive = no such curve, though single readings can be large or run the other way.

Each compound was assayed against Endonuclease 4 (Escherichia coli (strain K12)) (UniProt P0A6C1) (assay: Counterscreen for APE1 Inhibitors: qHTS Validation Assay for Inhibitors of Endonuclease IV (AID 1708)). Conditions: E. coli endonuclease IV, DNA cleavage fluorescence; series mostly up to 57.1 µM.
Source text: Assay Provider: David M. Wilson, III, National Institute on Aging, NIH
Screening Center PI: Austin, C.P.
Screening Center: NIH Chemical Genomics Center [NCGC]
Escherichia coli endonuclease IV (Endo IV) is the key member of the AP endonuclease superfamily that catalyzes the cleavage of damaged DNA backbone immediately 5' of an AP site. E. coli EndoIV has the same functional activities as human APE1 but has no sequence or structural homology to the human protein. Herein, we utilize E. coli EndoIV to counter screen compound libraries as part of a high-throughput campaign for APE1 inhibitor identification. A concentration-response screen of the LOPAC1280 collection was performed under experimental conditions identical to those used in the APE1 screen.
Inhibition of APE1 activity was screened by utilizing double-stranded short substrate containing tetrahydrofuran (THF) abasic site labeled with rhodamine-type fluorophore (TAMRA) at the 5'-end and with non-fluorescent Black Hole Quencher-2 (BHQ-2) at the opposing 3'-end. An increase in the fluorescence intensity due to incision of the abasic site by APE1 was used to measure the enzyme activity.
Buffer: 50 mM Tris-HCl (pH 7.5) containing 50mM NaCl, 2 mM MgCl2, 1 mM DTT and 0.01% Tween-20.
Buffer in columns 3 and 4 as negative control (no enzyme).
Substrate: 50 nM final concentration of TAMRA/BHQ-2 substrate dispensed throughout the plate.
Enzyme: 2 nM E. coli EndoIV final concentration in columns 1, 2, 5-48. Column 1 is neutral (100% activity).
Control: Pintool transfer of control inhibitor NSC-13755 to column 2 of all assay plates. Two-fold, 16 pt dilution in duplicate to produce final concentrations in the 5.75 uM - 0.175 nM range.
Three uL of enzyme were dispensed to 1536-well Greiner black solid bottom plates. Compounds (23 nL) were transferred via Kalypsys pintool. The plates were incubated for 15 min at room temperature, and then 1 uL of substrate solution was added to start the reaction. The plates were immediately transferred into ViewLux High-throughput CCD imager (Perkin-Elmer) in order to measure the reaction progress in kinetic mode (three reads every 60 seconds) using 525 nm excitation and 598 nm emission fluorescence protocol. The fluorescence intensity difference between the third and the first time points was used to compute reaction progress.
For `O=P1(N(CCCl)CCCl)NCCCO1` (configuration not stated), the outcome was “inactive”.
For `NCCc1ccc(O)cc1`, the outcome was “inactive”.
For `CCC1(c2ccc(N)cc2)CCC(=O)NC1=O` (configuration not stated), the outcome was “inactive”.
With `CC(C)c1cccc(C(C)C)c1O` the outcome was “inactive”.
For `CN1C(=O)CCS(=O)(=O)C1c1ccc(Cl)cc1` (configuration not stated), the outcome was “inactive”.
In the case of `CC(NC(C)(C)C)C(=O)c1cccc(Cl)c1` (configuration not stated), the outcome is reported as “inactive”.
`C[C@]12CCC(=O)C=C1CC[C@@H]1[C@@H]2CC[C@]2(C)C(=O)CC[C@@H]12` was tested, and the outcome was “inactive”.
In the case of `CC(C)N(CCC(C(N)=O)(c1ccccc1)c1ccccn1)C(C)C` (configuration not stated), the outcome is reported as “inactive”.
In the case of `CC[N+](CC)(CC)CCOc1cccc(OCC[N+](CC)(CC)CC)c1OCC[N+](CC)(CC)CC`, the outcome is reported as “inactive”.
For `O=C(CCCN1CCC2(CC1)C(=O)NCN2c1ccccc1)c1ccc(F)cc1`, the outcome was “inactive”.
In the case of `CC(C)(C)NCC(O)c1ccccc1Cl` (configuration not stated), the outcome is reported as “inactive”.
`O=C(O)CCCc1ccc(N(CCCl)CCCl)cc1` was tested, and the outcome was “inactive”.
